# Laboratory results taken from PubChem BioAssay (Tox21).
# Where “and” joins values, the source holds several entries; their conditions need not be identical. Equal entries are not always repeated. Records with an inconclusive call do not appear. Values without a mark were called inactive. Calls of active or inactive are those of the source. The call rests on the fitted dose curve.
# Test: qHTS assay for small molecule agonists of the p53 signaling pathway - cell viability (AID 651633); further: nearly all actives have a fitted effect of over 30% in size;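 on activity change, negative = cytotoxicity: p53RE-bla HCT reporter cells with a stable beta-lactamase p53 reporter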
# Conditions: p53RE-bla HCT-116 viability, ATP luminescence, 16 h; series mostly up to 83.3 µM; activity change, negative = cytotoxicity: at the top concentration
# Procedure, shortened: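 p53RE-bla cells, seeded at 4,000 per well and rested 5 h at 37 C/5% CO2, received compounds in DMSO for 16 h at 37 C. CellTiter-Glo was then added, and luminescence was read after 30 min at room temperature to gauge cytotoxicity.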
# On the % scale 0 is the no-effect control and ±100 the full control effect; potency means the concentration at half of the fitted maximal effect.
SMILES,"activity change, negative = cytotoxicity",Potency
CCCCCOC(=O)CCCC,6.93%,
NNc1nc(-c2ccc(N)cc2)cs1,-17%,
CCc1cc(Cc2cc(CC)cc(C(C)(C)C)c2O)c(O)c(C(C)(C)C)c1,,10.9 µM (active)
CCCCCCCCCCC=O,11.6% [at 95.3 µM],
CCCCC(CC)CN=C(N)NC(N)=NCCCCCCN=C(N)NC(N)=NCC(CC)CCCC (stereo unspecified),,26.6 µM (active)
O=C(c1ccc(O)cc1O)c1ccc(O)cc1O,,inactive
CCOC(=O)O[C@]1(C(=O)OCCl)CC[C@H]2[C@@H]3CCC4=CC(=O)C=C[C@]4(C)[C@H]3[C@@H](O)C[C@@]21C,8.58%,
Clc1ccc2cc3ccccc3cc2c1,16.6%,
C1CCCC1,-17.1%,
CCCCC(CC)COP(=O)(O)OCC(CC)CCCC (stereo unspecified),,61.3 µM (active) and 27.3 µM (active)
C[n+]1cc2c3c(ccc2c2ccc4cc5c(cc4c21)OCO5)OCO3,,1.5 µM (active)

# Test: qHTS assay for small molecules that induce genotoxicity in human embryonic kidney cells expressing luciferase-tagged ATAD5 - cell viability (AID 651634); further: nearly all actives have a fitted effect of over 25% in size
# Conditions: HEK293T ATAD5-luc cells viability, CellTiter-Fluor, 15.5 h; series mostly up to 83.3 µM; activity, negative = cytotoxicity: at the top concentration
# Procedure, shortened: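 15.5 hr compound or vehicle exposure of HEK293T cells expressing luciferase-tagged ATAD5 at 37C; live-cell protease activity is read by fluorescence after 30 min of CellTiter-Fluor.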
SMILES,Potency,"activity, negative = cytotoxicity"
Cc1cc(O)c(C(C)(C)C)cc1C(C)(C)C,15.4 µM (active),
C=CC(=O)OCCn1c(=O)n(CCOC(=O)C=C)c(=O)n(CCOC(=O)C=C)c1=O,27.3 µM (active),
CCCCCCCCCCn1cc[n+](CCCCCCCCCC)c1C,68.7 µM (active),
O=C(Nc1ccc(Oc2ccc(Cl)cc2)c(Cl)c1)c1cc(I)cc(I)c1O,,-17.7%
CCCN(CCC)C(=O)C(CCC(=O)OCCCN1CCN(CCOC(=O)Cc2c(C)n(C(=O)c3ccc(Cl)cc3)c3ccc(OC)cc23)CC1)NC(=O)c1ccccc1 (stereo unspecified),26.6 µM (active),
CN1CCN(CCC(=O)N2c3ccccc3Sc3ccc(C(F)(F)F)cc32)CC1,,1.6%
Oc1ccc(Cl)cc1Sc1cc(Cl)ccc1O,19.3 µM (active),
CCCCN1CCCC[C@H]1C(=O)Nc1c(C)cccc1C,,20.5%
CCCC/C=C/CCCCO,,19.7%
O=C(OCC(COC(=O)c1ccccc1)(COC(=O)c1ccccc1)COC(=O)c1ccccc1)c1ccccc1,,12.7%
O=S1(=O)CC(Cl)(Cl)C(Cl)(Cl)C1,24.3 µM (active),
N#CSc1ccc(N)c([N+](=O)[O-])c1,61.5 µM (active),
C=C(C)C(=O)OCC[N+](C)(C)C,,12.5%
CC1=NC(C)OC1C (stereo unspecified),,-11.2%
COCCCC/C(=N\OCCN)c1ccc(C(F)(F)F)cc1,,13.1%
Cc1ccc(-n2nc(C(C)(C)C)cc2NC(=O)Nc2ccc(OCCN3CCOCC3)c3ccccc23)cc1,,-3.42%
CCCCCCCC[N+](CCCCCCCC)(CCCCCCCC)CCCCCCCC,30.6 µM (active),
CCCCCCOC(=O)c1ccc(O)cc1,inactive,
[O-][n+]1ccccc1SSc1cccc[n+]1[O-],7.5 µM (active),
CCCCCCCCCCCCCCCCCC[N+](C)(C)Cc1ccccc1,55 µM (active),

SMILES,Potency,"activity, negative = cytotoxicity"
CCCC(C)c1ccccc1O (stereo unspecified),,2.8%
CCCCCCCCCCCCCC[P+](CCCC)(CCCC)CCCC (tested in a mixture with another compound),48.9 µM (active),
Oc1cccc(-c2c3nc(c(-c4cccc(O)c4)c4ccc([nH]4)c(-c4cccc(O)c4)c4nc(c(-c5cccc(O)c5)c5ccc2[nH]5)CC4)C=C3)c1,13.3 µM (active) and 11.9 µM (active),
Cc1cccc(S(=O)(=O)O)c1C,,8.76%
CCCCCCCCS(=O)C(C)Cc1ccc2c(c1)OCO2 (stereo unspecified),,-5.42% [at 95.3 µM]
CCOC(=O)/C=C(C)/C=C/C=C(C)/C=C/c1c(C)cc(OC)c(C)c1C,,14.4%
CC(NN)c1ccccc1 (stereo unspecified),,15.6%
CCCCC(CC)COC(=O)c1ccccc1C(=O)O (stereo unspecified),,25.7% [at 95.3 µM]
CCCCc1oc2ccc(NS(C)(=O)=O)cc2c1C(=O)c1ccc(OCCCN(CCCC)CCCC)cc1,26.6 µM (active),
CCCCCOC(=O)CCCC,,6.89%
NNc1nc(-c2ccc(N)cc2)cs1,24.3 µM (active),
CCc1cc(Cc2cc(CC)cc(C(C)(C)C)c2O)c(O)c(C(C)(C)C)c1,61.1 µM (active),
CCCCCCCCCCC=O,,-3.81% [at 95.3 µM]
CCCCC(CC)CN=C(N)NC(N)=NCCCCCCN=C(N)NC(N)=NCC(CC)CCCC (stereo unspecified),26.6 µM (active),
O=C(c1ccc(O)cc1O)c1ccc(O)cc1O,,-24.1%
CCOC(=O)O[C@]1(C(=O)OCCl)CC[C@H]2[C@@H]3CCC4=CC(=O)C=C[C@]4(C)[C@H]3[C@@H](O)C[C@@]21C,,12.4%
Clc1ccc2cc3ccccc3cc2c1,,31.9%
C1CCCC1,,-3.28%
CCCCC(CC)COP(=O)(O)OCC(CC)CCCC (stereo unspecified),,-27.6%
C[n+]1cc2c3c(ccc2c2ccc4cc5c(cc4c21)OCO5)OCO3,11.9 µM (active),

# Test: qHTS assay for small molecule disruptors of the mitochondrial membrane potential - cell viability (AID 720634); further: nearly all actives have a fitted effect of over 20% in size;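 on activity change, negative = cytotoxicity: human HepG2 liver cancer cells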
# Conditions: HepG2 viability, ATP luminescence (CellTiter-Glo), 1 h; series mostly up to 83.2 µM; activity change, negative = cytotoxicity: at the top concentration
# Procedure, shortened: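 In this qHTS format, HepG2 cells plated overnight were pinned with compound, incubated 1 hr, and assayed for ATP luminescence with CellTiter-Glo after m-MPI dye addition.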
SMILES,Potency,"activity change, negative = cytotoxicity"
Cc1cc(O)c(C(C)(C)C)cc1C(C)(C)C,15.4 µM (active),
C=CC(=O)OCCn1c(=O)n(CCOC(=O)C=C)c(=O)n(CCOC(=O)C=C)c1=O,,23.2%
CCCCCCCCCCn1cc[n+](CCCCCCCCCC)c1C,54.5 µM (active),
O=C(Nc1ccc(Oc2ccc(Cl)cc2)c(Cl)c1)c1cc(I)cc(I)c1O,,-9.62%
CCCN(CCC)C(=O)C(CCC(=O)OCCCN1CCN(CCOC(=O)Cc2c(C)n(C(=O)c3ccc(Cl)cc3)c3ccc(OC)cc23)CC1)NC(=O)c1ccccc1 (stereo unspecified),,-10.3%
CN1CCN(CCC(=O)N2c3ccccc3Sc3ccc(C(F)(F)F)cc32)CC1,,4.58%
Oc1ccc(Cl)cc1Sc1cc(Cl)ccc1O,9.44 µM (active) and 13.7 µM (active),
CCCCN1CCCC[C@H]1C(=O)Nc1c(C)cccc1C,,28.3%
CCCC/C=C/CCCCO,,17%
O=C(OCC(COC(=O)c1ccccc1)(COC(=O)c1ccccc1)COC(=O)c1ccccc1)c1ccccc1,,-7.71%
O=S1(=O)CC(Cl)(Cl)C(Cl)(Cl)C1,15.4 µM (active),
N#CSc1ccc(N)c([N+](=O)[O-])c1,,31.1% [at 95.3 µM]
C=C(C)C(=O)OCC[N+](C)(C)C,,-14.1%
CC1=NC(C)OC1C (stereo unspecified),,1.19%
COCCCC/C(=N\OCCN)c1ccc(C(F)(F)F)cc1,,7.51%
Cc1ccc(-n2nc(C(C)(C)C)cc2NC(=O)Nc2ccc(OCCN3CCOCC3)c3ccccc23)cc1,,-21.7%
CCCCCCCC[N+](CCCCCCCC)(CCCCCCCC)CCCCCCCC,27.3 µM (active),
CCCCCCOC(=O)c1ccc(O)cc1,27.3 µM (active) and 17.2 µM (active),
[O-][n+]1ccccc1SSc1cccc[n+]1[O-],,5.55%
CCCCCCCCCCCCCCCCCC[N+](C)(C)Cc1ccccc1,69.2 µM (active),

SMILES,Potency,"activity change, negative = cytotoxicity"
CCCC(C)c1ccccc1O (stereo unspecified),,-8.72%
CCCCCCCCCCCCCC[P+](CCCC)(CCCC)CCCC (tested in a mixture with another compound),61.5 µM (active),
Oc1cccc(-c2c3nc(c(-c4cccc(O)c4)c4ccc([nH]4)c(-c4cccc(O)c4)c4nc(c(-c5cccc(O)c5)c5ccc2[nH]5)CC4)C=C3)c1,inactive,
Cc1cccc(S(=O)(=O)O)c1C,,17.3%
CCCCCCCCS(=O)C(C)Cc1ccc2c(c1)OCO2 (stereo unspecified),,-17.5% [at 95.3 µM]
CCOC(=O)/C=C(C)/C=C/C=C(C)/C=C/c1c(C)cc(OC)c(C)c1C,,-4.45%
CC(NN)c1ccccc1 (stereo unspecified),,-6.52%
CCCCC(CC)COC(=O)c1ccccc1C(=O)O (stereo unspecified),,-25.4% [at 95.3 µM]
CCCCc1oc2ccc(NS(C)(=O)=O)cc2c1C(=O)c1ccc(OCCCN(CCCC)CCCC)cc1,29.8 µM (active),
CCCCCOC(=O)CCCC,,16.6%
NNc1nc(-c2ccc(N)cc2)cs1,,-13.1%
CCc1cc(Cc2cc(CC)cc(C(C)(C)C)c2O)c(O)c(C(C)(C)C)c1,,20.8%
CCCCCCCCCCC=O,,-3.62% [at 95.3 µM]
CCCCC(CC)CN=C(N)NC(N)=NCCCCCCN=C(N)NC(N)=NCC(CC)CCCC (stereo unspecified),21.1 µM (active),
O=C(c1ccc(O)cc1O)c1ccc(O)cc1O,,-15.8%
CCOC(=O)O[C@]1(C(=O)OCCl)CC[C@H]2[C@@H]3CCC4=CC(=O)C=C[C@]4(C)[C@H]3[C@@H](O)C[C@@]21C,,-4.05%
Clc1ccc2cc3ccccc3cc2c1,,3.26%
C1CCCC1,,4.75%
CCCCC(CC)COP(=O)(O)OCC(CC)CCCC (stereo unspecified),,-17.5%
C[n+]1cc2c3c(ccc2c2ccc4cc5c(cc4c21)OCO5)OCO3,11.9 µM (active),
